73 compounds from ChEMBL document CHEMBL4513216, “Probing the Open Global Health Chemical Diversity Library for Multistage-Active Starting Points for Next-Generation Antimalarials” (ACS Infect Dis, 2020) can be followed below.

Molecules are shown by their SMILES. Among all 69,000 compounds or so, about 8,600 (12%) showed an effect of 50% or more. The sample holds strong results, similar compounds and a random draw of the others, so the mix is not that of the screen.

The test system of this experiment is Plasmodium berghei. Kind of experiment: Screen against P. berghei liver stage (PbLuc), transformed with Luciferase, at 10uM. Format: functional, HepG2. The note with it: tested at 10 uM.
In the case of `COc1ccccc1-n1cc(C(=O)NCCn2nc(C)nc2C)cn1`, the INHIBITION was 32.8%. As to `CCn1cc(CN2CCCN(C(=O)c3sccc3OC)CC2)cn1`, the INHIBITION amounted to -34%. Regarding `CC(NC(=O)c1nc(=O)[nH][nH]1)c1ccc(OCC2CC2)c(F)c1` (stereo not drawn), the INHIBITION stood at 5.53%. Take `COCc1ccccc1C(=O)NS(=O)(=O)c1ccc2c(c1)CCC(=O)N2`: the INHIBITION was found to be 25.5%.

Regarding `O=C(CCn1ncc2c(Cl)cccc21)NCC1CC1`, the INHIBITION was found to be 68.9%. Regarding `OCCOc1cc(F)ccc1NCc1ccc(F)c(F)c1`, the INHIBITION is listed as -16.8%. As to `Cc1cccc2c1cnn2CCCNC(=O)c1ccnn1C`, the INHIBITION amounted to 35%.

Regarding `CC(C)[C@@H](C)NC1CCN(c2ccc(-n3ccnc3)cc2)CC1`, the INHIBITION is recorded as 16.6%. Turning to `Cc1csc(CNC(=O)NC(C)c2ccc3c(c2)CCC(=O)N3)n1` (stereo not drawn), the INHIBITION is recorded as 9.64%. The result for `CCN1CCCC2(CCN(Cc3nnc(C4CC4)o3)C2)C1=O` (stereo not drawn) reads -9.18%.

As for `C[C@@H]1CN(CCC(=O)NCc2ccccc2Cl)CC[C@@]1(O)C1CCC1`, the INHIBITION is on record as 41.4%.

As to `COCC(C)NS(=O)(=O)c1ccc(Br)cn1` (stereo not drawn), the INHIBITION was 56%. The value for `COc1ccccc1CN1C(=O)O[C@@H]2CN(c3nc(C)cnc3C)C[C@@H]21` was 20.9%; that for `O=C(Cc1csc(-c2ccccc2F)n1)NCc1ccc(C(=O)O)cc1` was 2.61%.

On to `Cc1cc(C)n(C2CCCN(C(=O)Cc3cccs3)C2)n1` (stereo not drawn), for which the INHIBITION worked out at -5.25%.

With `COc1ccc(C(=O)NS(=O)(=O)c2cc(Cl)sc2Cl)cc1OC(F)F`, the INHIBITION is recorded as 27.7%. In the case of `CC(C)(O)CCc1cccc(C(=O)N2CCC[C@H]2C(N)=O)c1`, the INHIBITION was 40.2%. The value for `Cc1cnn(C2CN(Cc3ccc4c(c3)OCCO4)C2)c1` was 57.5%; that for `NC(=O)C1(CCCc2cccnc2)CCCN(c2ncccn2)C1` (stereo not drawn) was 0.932%; that for `CCc1cnc(CCNC(=O)N2CCCC(c3ncc[nH]3)C2)s1` (stereo not drawn) was 52.6%. For the compound `Cn1cc(CN2CCCC3(CCCCN3S(C)(=O)=O)C2)cn1` (stereo not drawn), the INHIBITION amounted to 18.3%.

Turning to `CCOC(=O)c1sc2ccsc2c1CNC(=O)C(C)(C)C#N`, the INHIBITION was 20.6%. `Cn1cccc1CNC(=O)N(CCO)C1CCCc2ccccc21` (stereo not drawn): the INHIBITION is recorded as 26.8%. For `O=C(NCc1cc(=O)n2c(n1)CN(CC1CCOC1)CCC2)C1CC1` (stereo not drawn), the INHIBITION amounted to 26.8%. Take `CN1CCN(C[C@H]2OC[C@@H]3CCN(C(=O)c4cnccn4)C[C@@H]32)CC1`: the INHIBITION turned out to be 31.4%. `CC(C)N(C)Cc1noc2c1CN(C(=O)c1ccsc1)CC2`: the INHIBITION is -18.5%. As for `Cc1nnc(NC(=O)c2c3c(nn2C2CCS(=O)(=O)C2)CCC3)s1` (stereo not drawn), the INHIBITION was -90.8%. For `Cc1nc(Nc2nncs2)cc(C2CNC2)n1`, the INHIBITION came out at 12.75%. Consider `O=C(c1cc(-n2cccn2)ccn1)N1CCOc2ccc(F)cc21`, for which the INHIBITION is 23.3%.

Turning to `Cn1ccnc1CN1CCCN(C(=O)CC(C2CC2)C2CC2)CC1`, the INHIBITION amounted to 50.3%. Consider `O=C(CCc1ccco1)NS(=O)(=O)N1CCOc2ccccc21`, for which the INHIBITION is listed as 25.2%.

`CCC1CN(C(=O)c2ncccc2O)CCC(=O)N1Cc1ccccc1` (stereo not drawn): the INHIBITION was 7.43%. The value for `CCOC(=O)C1(O)CCN(C(=O)Nc2cccc(F)c2)CC1` was -16.9%; that for `O=C(CCc1nc(Cl)n[nH]1)NC1CCCN(C2Cc3ccccc3C2)C1` (stereo not drawn) was 35.1%; that for `CC(=O)N1CCCC2(C1)CN(c1ncc(C)cn1)CCO2` (stereo not drawn) was -5.63%. For the compound `OC[C@@H]1CCCN1c1ccc(-c2nc(CCc3ccccc3)no2)cn1`, the INHIBITION is 43.9%. For the compound `COc1cccc(CNC(Cc2cccs2)c2nc(C)c(C)s2)c1OC` (stereo not drawn), the INHIBITION worked out at 42.4%. For the compound `CCn1cnnc1CNC(=O)c1cc(Cl)ccc1OC`, the INHIBITION is recorded as -9.98%. In the case of `CC(OCC1CC1)C(=O)N1CCCN(Cc2cnn(C)c2)CC1` (stereo not drawn), the INHIBITION is listed as 60.5%.

Turning to `O=C(c1ccco1)N1CCC2(CC1)C(=O)Nc1ccccc12`, the INHIBITION is given as 64.4%. Consider `NCCC1CN(Cc2cnc3c(-c4ccccc4)cnn3c2)CCO1` (stereo not drawn), for which the INHIBITION is recorded as 40.7%. As for `CSC1=Nc2c(cnn2-c2ccc(Cl)cc2)C2=NCCCN12`, the INHIBITION amounted to 64.8%.

For `O=C(CCn1cncn1)NC1CCc2nccn2C1` (stereo not drawn), the INHIBITION was found to be -3.7%.

As for `O=C(NCc1cccnc1)c1nc2c(s1)CCCN2c1ncccn1`, the INHIBITION is listed as 26.3%. Regarding `CS(=O)(=O)N1CC2(CCCN2Cc2ccc(Cl)cc2)Cc2ccccc21` (stereo not drawn), the INHIBITION was 23.4%. For `CSc1ccsc1C(=O)NS(=O)(=O)c1cccc(C#N)c1`, the INHIBITION stood at 16.9%. The value for `O=C(c1nnn(-c2ccc(Cl)cc2)n1)N(CCO)Cc1ccccc1` was -23.5%; that for `Cc1ccc(N2CCCC(NCc3cccc4c3OCO4)C2)nn1` (stereo not drawn) was 16.8%; that for `CC(C)(C)C(=O)CN1CCc2ccccc2NCCC1=O` was 15.4%. The result for `Cn1ncc2c(NCC3CCCN3c3cccnn3)ncnc21` (stereo not drawn) reads 21.5%; that for `CC(C)c1noc(CN2CCC(C3CCCCCN3S(C)(=O)=O)CC2)n1` (stereo not drawn), 34%; that for `Cc1nc2[nH]cnc(NCCCN3CCOCC3)c-2n1`, 5.03%. For the compound `O=S(=O)(NC1CCCCC12OCCO2)c1cc(F)cc(F)c1` (stereo not drawn), the INHIBITION is given as 6.83%. Turning to `Cc1nnc(N2CCc3cncnc3C2)c(C#N)c1C`, the INHIBITION was -5.08%. Take `CCC(CC)C(O)CNC(=O)Nc1cccc(-c2nccn2C)c1` (stereo not drawn): the INHIBITION is listed as 50.8%. For the compound `Oc1nnc(-c2ccccc2)c2sc(N3CCCCC3)nc12`, the INHIBITION stood at 57%. On to `Cc1cc(NCCC(=O)NC2CCCC2)nc(-c2ccncc2)n1`, for which the INHIBITION is on record as 4.52%. In the case of `CCOCC1CN(S(=O)(=O)C2CC2)Cc2ncn(CC3CC3)c21` (stereo not drawn), the INHIBITION came to 7.53%. With `N[C@@H]1CCN(Cc2cc(-c3ccccc3OC(F)(F)F)no2)C[C@H]1O`, the INHIBITION was -48.3%.

For `Cc1cc(CN2CCN(C(=O)c3ccc(=O)n(C)c3)CC2)no1`, the INHIBITION was 7.19%.

As for `Cc1nn(C)c(N(C)C)c1CNCc1ccc(C(=O)N(C)C)cc1`, the INHIBITION was -19.9%. The value for `CNc1ccc(CC2CCCN(Cc3c[nH]cn3)C2)nn1` (stereo not drawn) was 36.9%; that for `CCC(CC)N1CCC(c2[nH]ncc2S(C)(=O)=O)C1` (stereo not drawn) was -3.94%.

As to `Cc1ccc(CCCC(=O)N2CCN(C3CCCN(C)C3)CC2)s1` (stereo not drawn), the INHIBITION is recorded as 15.7%. For `N#Cc1ccc(CN(CC(N)=O)C2CCCC2)c(Br)c1`, the INHIBITION is 90.2%. With `CS(=O)(=O)N[C@@H]1CCN(Cc2cccnc2)[C@H]1Cc1ccccc1`, the INHIBITION worked out at 52%. The result for `CCN(CC)C(CNC(=O)c1c(C)noc1C(C)C)c1ccsc1` (stereo not drawn) reads 33.7%; that for `COc1cccc(CNCC2(COc3cccnc3)C[C@@H](O)[C@@H](O)C2)c1` (stereo partly drawn), 46.4%. The value for `O=C(NC1CCC(O)CC1)c1ccc2nc(-c3ccccc3)cn2c1` (stereo not drawn) was -25.1%; that for `CC(C)NC(=O)[C@@]12CCO[C@@H]1CCN(Cc1ccco1)C2` was 60.3%. The result for `COCC(=O)Nc1ccnn1-c1ccc(Cl)cc1` reads 64.3%; that for `N#Cc1nc(COc2ccc3c(c2)OCO3)oc1NC1CC1`, 47.1%; that for `CC(C)c1nc(CN2CCCC2c2cnn(C)c2)cs1` (stereo not drawn), 19.4%.
